# RAM inhibit = yeast RAM network inhibition; S. cerevisiae dse1pr::URA3 reporter, 5-FOA growth OD615, 2 d; analog-sensitive cbk1-as2 kinase mutant strain; inhibition, % at 50 µM; hit rate 1.8% among 190,000; AID 868;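 active = inhibition above a set limit, 3 SD over mean compound inhibition, cut at about 8.4% in these data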;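 also: 0% = DMSO-only wells with no growth and 100% = 10 µM 1-NA-PP1 full growth; inhibition rescues growth on 5-FOA so higher OD means more RAM inhibition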
# PG9 binder = binds the HIV-1 gp120 antibody PG9 | TR-FRET gp120-PG9 antibody binding | inhibition, % at 6.7 µM | hit rate 0.43% among 360,000; in the data active = inhibition above about 8.5%
# EP2 mod = modulates human prostaglandin E2 receptor EP2 signaling. P43116. EP2-expressing cells, cAMP HTRF FRET, PGE2 co-stimulation. induction, % at 25 µM. hit rate 0.83% among 260,000;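 active = compounds whose cAMP rise, as percent of the full-agonist control response, exceeds 60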;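 also: rat C6 glioma line stably carrying human EP2 under a CMV promoter; the protocol text gives 20 µM as final concentration; 100% = response of wells given 1 µM PGE2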
# Target sequence (P43116 whole entry, looked up): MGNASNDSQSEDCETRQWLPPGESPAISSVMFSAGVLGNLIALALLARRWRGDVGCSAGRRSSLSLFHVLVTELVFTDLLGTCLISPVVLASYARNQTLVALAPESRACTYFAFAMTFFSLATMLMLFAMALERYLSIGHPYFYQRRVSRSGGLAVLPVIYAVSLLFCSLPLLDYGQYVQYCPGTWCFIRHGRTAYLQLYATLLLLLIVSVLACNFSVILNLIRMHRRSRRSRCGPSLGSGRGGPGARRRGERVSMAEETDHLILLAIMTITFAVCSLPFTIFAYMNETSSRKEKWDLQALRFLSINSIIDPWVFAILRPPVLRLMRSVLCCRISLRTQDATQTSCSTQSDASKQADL
# EP2 antag = EP2 receptor (human) inhibition | C6 glioma cells expressing human EP2, cAMP TR-FRET; cells stimulated with saturating PGE2 | hit rate 0.52% among 260,000 | AID 1422 | inhibition, % at 25 µM;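 active = percent inhibition above 40 after rounding to a whole number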;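 also: rat C6 glioma host cells with rolipram phosphodiesterase inhibitor present; the protocol text gives 20 µM as final concentration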
# SKN-1 inh = inhibitors of C. elegans SKN-1; C. elegans VP596 Pgst-4::GFP/RFP ratio, acrylamide-induced, 24 h; inhibition, % at 21.8 µM; hit rate 0.49% among 360,000; AID 624304;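 active = interference check ratio from 0.5 to 1.5 plus GFP to RFP signal ratio inhibition reaching or exceeding a fixed threshold, cut at about 30% in these data, passing the limit was not always enough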
# Rev-erbA mod = modulates human Rev-erb alpha binding to DNA | Rev-erbα–FITC-DNA binding, fluorescence polarization, 90 min | activity, % at 10 µM | hit rate 0.79% among 370,000 | AID 1259318;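 active = activity above about 14%, limit read from the data; passing the limit was not always enough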;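 also: 0% = DMSO wells with 35 nM protein and 100% = DMSO wells with 750 nM protein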
# PG9 bind confirm = confirmation of small molecules binding HIV-1 gp120 antibody PG9; TR-FRET PG9 antibody binding, biochemical; hit rate 90% among 1,500; shares compounds with PG9 binder; inhibition, % at 6.7 µM; in the data active = inhibition above about 9%
# PGV04 counter = binds control antibody PGV04 in PG9 binder counter-screen | hit rate 95% among 1,500 | TR-FRET PGV04 antibody-gp120 binding, biochemical | inhibition, % at 6.7 µM | AID 651604 | shares compounds with PG9 binder; in the data active = inhibition above about 9.5%
# PG9 binder DR = PG9 antibody binding, dose response; IC50, µM; 95 tested, under 10 active; shares compounds with PG9 binder; TR-FRET PG9 antibody-gp120 binding inhibition; in the data active = IC50 below about 10 µM
# PGV04 binding DR = PGV04 binding, dose response counter-screen; AID 651937; hit rate 20% among 95; TR-FRET binding to control antibody PGV04; IC50, µM; shares compounds with PG9 binder
# PG126 DR counter = binds control antibody PG126 in PG9 counter-screen | shares compounds with PG9 binder | TR-FRET binding to antibody PG126, counterscreen | IC50, µM | hit rate 20% among 95 | AID 651939
# Numbers without * were called inactive; i = inactive; / = not tested or not shown. A selection: hits, their analogues and other compounds. The true share with any hit is near 2.9%. Rule as the data show it, unless noted: active = IC50 below about 9 µM; inactive = the rest.
SMILES,RAM inhibit,PG9 binder,EP2 mod,EP2 antag,SKN-1 inh,Rev-erbA mod,PG9 bind confirm,PGV04 counter,others
Cc1cc(C)c2cc(C)c3nn(CC(=O)N4CCC(C(N)=O)CC4)c(=O)n3c2c1,/,/,-13,/,/,/,/,/,
O=C1C(=O)N(CCCn2ccnc2)C(c2ccc(Br)cc2)/C1=C(\O)c1ccc2c(c1)OCCO2 (stereo not drawn),/,14*,/,/,9,10,13*,15*,
CCN(CC)CCCNc1nc(-c2cccnc2)nc2ccccc12,/,/,11,7,/,/,/,/,
CN1CCN(NC(=O)c2cc(-c3ccc(Br)s3)nc3ccccc23)CC1,/,19*,/,/,25,-1,39*,68*,
Cc1nn(C)c(C)c1NC(=O)CSc1nccc(-c2ccc(F)cc2)n1,/,/,24,12,/,/,/,/,
Cc1cccc2cc(CN(Cc3ccco3)C(c3nnnn3CC3CCCO3)C(C)C)c(=O)[nH]c12 (stereo not drawn),/,/,8,12,/,/,/,/,
CC(C)CCNC(=O)NC(=O)COC(=O)c1cc(S(=O)(=O)N2CCOCC2)ccc1N1CCCCC1,4,32*,5,15,-9,15,28*,46*,
COc1cc(C(=O)Nc2cccc(-c3nc4cc(C)ccc4o3)c2C)cc(OC)c1OC,5,12*,26,0,0,9,17*,27*,
COC(=O)C1(C)CN(S(=O)(=O)c2ccc(C)cc2)c2cc(OC)ccc2C1=O (stereo not drawn),5,8.6*,25,-2,-8,-3,15*,18*,
COc1cccc(NC(=O)Cn2c3ccc(OC)cc3c3nc4n(c(=O)c32)CCS4)c1,/,14*,/,/,-5,19,31*,25*,PG9 binder DR=>67;PGV04 binding DR=9*;PG126 DR counter=i
COCc1cc(C)nc(SCC(=O)Nc2cccc(C)c2C)c1C#N,4,-1,-8,6,11,9,/,/,
COc1ccc2c(c1)c(CN1CCN(Cc3ccccc3OC)CC1)cn2CC(N)=O,/,/,-29,5,/,/,/,/,
CC(=O)NNC(=O)CSc1nc2cc3c(cc2cc1C)OCCO3,/,/,-8,4,/,/,/,/,
CCOc1cccc(-c2nn3c(-c4ccco4)nnc3s2)c1,3,12*,60,8,-17,0,39*,29*,PG9 binder DR=>67;PGV04 binding DR=>67;PG126 DR counter=>67
COc1ccc(NC(=O)CCn2c(=S)[nH]c3ccccc3c2=O)cc1,/,22*,/,/,14,2,22*,27*,
Cc1cc(CNC(=O)CCn2nc(C)c(C)c2C)c2[nH]c3c(c2c1)CCCC3,/,/,-68,3,/,/,/,/,
N#Cc1cnn2c(N)c(-c3ccc(Cl)cc3)cnc12,3,16*,-15,7,4,1,24*,43*,
CCCC(C)C(=O)Nc1nnc(C(C)(C)C)s1 (stereo not drawn),/,/,18,17,/,/,/,/,
CC(C)(C)NC(=O)Cn1c(SCC(=O)N2CCCC2)nc2ccccc21,/,/,28,6,/,/,/,/,
COc1ccc2nc(SCC(=O)NC3CC3)c(C#N)cc2c1,/,20*,/,/,12,6,26*,47*,
OC(COc1ccccc1)CN1CCN(C(c2ccccc2)c2ccccc2)CC1 (stereo not drawn),/,0,/,/,12,-2,/,/,
COc1ccc(N2CCN(CC(=O)N3C(C)CCCC3C)CC2)cc1 (stereo not drawn),/,/,7,5,/,/,/,/,
CCOC(=O)c1c(N)sc(=S)c2c1CCC2,2,9.5*,5,61*,19,-6,6,10*,
NC(=O)c1ccc(NC(=O)CNC(=O)c2sc3ccccc3c2Cl)cc1,/,18*,/,/,-15,8,22*,28*,
O=C(NC1CCS(=O)(=O)C1)c1cc2c(=O)n3ccccc3nc2n1Cc1ccccc1 (stereo not drawn),/,4,/,/,11,-5,/,/,
SMILES,RAM inhibit,PG9 binder,EP2 mod,EP2 antag,SKN-1 inh,Rev-erbA mod,PG9 bind confirm,PGV04 counter,others
CC1(C)Oc2ccc(C(=O)NC3CCCC3)cc2N(CC(=O)Nc2ccc(Cl)cc2)C1=O,/,/,-75,14,/,/,/,/,
CCOc1ccc(NC(=O)c2sc(NC(=O)CC)c(C(=O)OC)c2C)cc1,/,/,-17,14,/,/,/,/,
Cc1cc(=O)nc2c3ccccc3n(C(C)C(=O)NCCC(C)C)n12 (stereo not drawn),/,-3,20,11,-19,-1,/,/,
CC(=O)/C(=N/Nc1cccc(Cl)c1)Sc1nnc(C(O)c2ccccc2)n1-c1ccccc1 (stereo not drawn),3,0,4,6,8,3,/,/,
COC(=O)c1c(NC(=O)CN2CCCc3ccccc32)sc(C)c1C,3,0,52,3,12,5,/,/,
O=C(COC(=O)c1cc(Cl)ccc1O)c1ccc2c(c1)OCO2,/,11*,/,/,0,8,10*,15*,
Cc1cc(SCC(=O)NC2CCCC2)nc2ccccc12,/,16*,/,/,-3,4,31*,44*,
CN(C)c1ccc(-c2nnc(-c3ccc(S(=O)(=O)C(F)F)cc3)o2)cc1,1,11*,-20,13,5,5,17*,20*,
O=C(Nc1ccc2c(c1)OCO2)C1CCN(c2ccc(S(=O)(=O)N3CCOCC3)cc2)CC1,1,16*,-15,5,0,0,27*,25*,PG9 binder DR=>67;PGV04 binding DR=i;PG126 DR counter=i
Cc1nc2ccc(NC(=O)CCS(=O)(=O)c3ccccc3)cc2s1,2,3,-22,4,-1,4,/,/,
CC(C)C(=O)N1CCCc2cc(C(O)CN3CCc4ccccc4C3)ccc21 (stereo not drawn),/,/,-27,7,/,/,/,/,
O=C(Nc1ccc(Br)c2ccccc12)c1ccc2ccccc2c1O,/,36*,41,19,17,5,31*,37*,
O=c1oc(-c2cccs2)nc2c1cnn2-c1ccccc1,4,9.5*,47,7,-14,2,13*,18*,
CCn1c(-c2ccsc2)nc2c1c(=O)[nH]c(=O)n2Cc1ccccc1,8,22*,54,5,-7,10,39*,54*,
COc1cccc(C2/C(=C(/O)c3ccc4c(c3)OCO4)C(=O)C(=O)N2CCN2CCOCC2)c1 (stereo not drawn),/,21*,/,/,-17,-1,31*,37*,
COc1ccc(/C(O)=C2/C(=O)C(=O)N(CCCN3CCOCC3)C2c2ccc(Cl)cc2)cc1 (stereo not drawn),/,12*,/,/,-6,1,26*,43*,
Cc1cc(C(N)=O)c2cc(Br)ccc2n1,0,-1,19,11,-5,-2,/,/,
O=C1OC(c2ccccc2)=N/C1=C\c1cc2c(cc1Br)OCO2,/,/,12,9,/,/,/,/,
CCN1C(c2ccccc2)=C(c2ccccc2)S/C1=C/C=C1\SC(=S)N(C)C1=O,6,-1,2,/,55,3,/,/,
